From PubChem BioAssay
Rows were chosen to be rich in hits. Some 3.7% of all compounds tested hit in one or more screens of this group.
GPR7 antag – antagonists of human GPR7 (neuropeptides B/W receptor 1); P48145; GPR7-expressing cells, fluorescence antagonist assay; inhibition, % at 4.4 µM; actives 1.1% (n = 290,000); AID 1861; in the data active = inhibition above about 16%, passing the limit was not always enough;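 also: cells stimulated with the agonist NPW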
TMEM16A inh – inhibitors of mouse TMEM16A calcium-activated chloride channel | normalized B-score (activity score, 25-100; higher = stronger inhibition) at 10 µM | HEK293 TMEM16A/YFP iodide influx fluorescence, ionomycin | actives 1.2% (n = 310,000);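 active = ratio plate-corrected score three or more library SD toward inhibition, starting fluorescence score within five deviations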;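 also: score derived from kinetic fluorescence span divided by baseline fluorescence per well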
ANO1 activ – mouse TMEM16A channel activation, primary screen | AID 623877 | HEK293 TMEM16A/YFP-H148Q/I152L, iodide quench fluorescence; hits give low values | B-score at 10 µM | actives 0.3% (n = 340,000);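 active = fluorescence-ratio B-score plate-corrected deviation score at least 3 library SD below zero, with starting fluorescence score within 5 deviations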;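 also: channel opened by trigger with iodide after compound preincubation; score built on the fluorescence ratio of max minus min over baseline; more negative score means more quench and so TMEM16A activation or potentiation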
CHT PAM – allosteric activators of human choline transporter CHT; AID 488977; CHT-expressing cells, membrane potential dye, choline EC20; hits give high values; LV-AA mutant CHT in HEK293 cells; B-score at 10 µM; actives 0.49% (n = 310,000);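 active = initial fluorescence not abnormally high and integrated response B-score, plate-corrected, over 3 SD above library mean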
Target sequence (Q9GZV3 whole entry, looked up): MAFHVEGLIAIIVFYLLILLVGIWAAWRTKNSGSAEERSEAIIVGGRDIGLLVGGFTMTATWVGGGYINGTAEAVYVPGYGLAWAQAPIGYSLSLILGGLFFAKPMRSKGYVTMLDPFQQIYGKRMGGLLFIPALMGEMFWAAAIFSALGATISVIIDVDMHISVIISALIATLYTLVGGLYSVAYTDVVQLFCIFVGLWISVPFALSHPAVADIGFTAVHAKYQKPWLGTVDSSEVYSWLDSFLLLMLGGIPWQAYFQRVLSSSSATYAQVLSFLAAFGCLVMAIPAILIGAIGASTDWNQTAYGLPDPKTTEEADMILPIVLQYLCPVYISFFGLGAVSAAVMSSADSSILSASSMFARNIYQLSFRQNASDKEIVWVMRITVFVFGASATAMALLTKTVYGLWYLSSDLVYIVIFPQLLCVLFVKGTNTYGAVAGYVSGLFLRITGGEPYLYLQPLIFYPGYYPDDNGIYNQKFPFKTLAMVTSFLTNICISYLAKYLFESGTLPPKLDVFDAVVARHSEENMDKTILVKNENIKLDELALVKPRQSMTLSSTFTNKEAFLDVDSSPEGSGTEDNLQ
Kir21 block – Kir2.1 (mouse) channel inhibition; B-score at 10 µM; actives 0.85% (n = 310,000); HEK293-Kir2.1, FluxOR thallium flux fluorescence; hits give low values; P35561;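 active = fluorescence ratio B-score at or below minus 3 SD of library scores, with starting-brightness B-score within 2 SD, cut at about -4.2 in these data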;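 also: channel flux triggered by added potassium and thallium sulfate stimulus; B-score of peak minus minimum fluorescence over baseline after thallium stimulus; more negative B-score means stronger Kir2.1 block with less thallium influx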
CHT inh – inhibits the human high affinity choline transporter; Q9GZV3; actives 0.86% (n = 310,000); CHT-expressing cells, membrane potential dye, choline response; hits give low values; B-score at 10 µM;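 active = B-score over 3 SD under the library average, and starting fluorescence ratio not unusually high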;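 also: choline stimulus applied at its EC90 after an EC20 pre-addition; B-score computed on integrated fluorescence ratio after choline addition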
CHT block conf – confirmation of human choline transporter CHT inhibitors; shares compounds with CHT inh; CHT-expressing cells, choline membrane potential dye; LV-to-AA substituted CHT, HEK293 cells; CHT activity remaining % of control (hits give low values), % at 10 µM; actives 70% (n = 2,400);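 active = choline transporter activity left, mean of duplicates at 10 µM, below buffer-only control mean minus 3 SD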;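 also: depolarization triggered by choline at its EC90 following an EC20 pre-addition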
HEK293 CHT ctr – CHT inhibitor counter-screen hit in parental HEK293 cells | shares compounds with CHT inh | membrane potential dye, choline response; active = decrease or increase beyond buffer ±3SD | membrane potential ratio readout (active if shifted either direction beyond buffer ±3SD; no single direction) at 10 µM | actives 4% (n = 2,400) | AID 493222;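 also: parental cells lack the transporter so any hit is non-specific; ratio is peak minus trough fluorescence over baseline after EC90 choline challenge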
Of the large screens only hits and unclear results are named; the others gave an inactive call (follow-up assays come after a bar, where shown).

Cc1ccc(C(=O)NCC(=O)NCCCc2ccccc2)cc1	CHT inh -5.05 | CHT block conf 57.4% | HEK293 CHT ctr inactive
O=[N+]([O-])c1ccc(Sc2ncc3ccccn23)nc1	CHT inh -13 | CHT block conf 7.7% | HEK293 CHT ctr inactive
COCCN(C(=O)CSc1nnc(-c2ccc(C)c(C)c2)o1)c1c(N)n(CC(C)C)c(=O)[nH]c1=O	CHT inh -6.28 (no result: GPR7 antag) | CHT block conf 18.9% | HEK293 CHT ctr inactive
CS(=O)(=O)n1nc(OC(=O)c2cccc3ccccc23)cc1N	CHT inh -5.4 | CHT block conf 63% | HEK293 CHT ctr inactive
Cc1nc(Oc2ccccc2)c2ccccc2n1	CHT inh -6.97 | CHT block conf inactive | HEK293 CHT ctr inactive
CC(=O)Oc1cc(C(=O)OCC(=O)NC23CC4CC(CC(C4)C2)C3)cc(OC(C)=O)c1OC(C)=O	none (no result: GPR7 antag, TMEM16A inh, CHT PAM, Kir21 block, CHT inh)
COc1ccc(N2CCN(C3CC(=O)N(Cc4ccccc4)C3=O)CC2)cc1 (stereo not given)	none
CC(C)(C)NCC(O)Cn1cc(C=O)c2ccccc21 (stereo not given)	CHT inh -5.67 | CHT block conf 49.6% | HEK293 CHT ctr inactive
O=C(c1ccco1)N1CCN(C(c2cccs2)c2nnnn2C2CCCC2)CC1 (stereo not given)	CHT inh -7.8 | CHT block conf inactive | HEK293 CHT ctr inactive
COc1cc(/C=C2\S/C(=N/S(=O)(=O)c3ccccc3)NC2=O)c([N+](=O)[O-])cc1OC	CHT inh -8.2 | CHT block conf 53% | HEK293 CHT ctr inactive
CC1CCCCC1NC(=S)Nc1ccc(SC(F)F)cc1 (stereo not given)	CHT inh -5.49 | CHT block conf 66.0% | HEK293 CHT ctr inactive
O=C(NCc1ccc2c(c1)OCO2)c1ccc(COc2cc(Cl)ccc2Cl)o1	CHT inh -5.12 | CHT block conf inactive | HEK293 CHT ctr inactive
Cc1noc2ncnc(Sc3ccc(Br)cc3)c12	none
O=S(=O)(NC1CCN(Cc2ccccc2)CC1)c1ccc2ccccc2c1	CHT inh -5.7 | CHT block conf inactive | HEK293 CHT ctr inactive
CCC(=O)Nc1ccccc1C(=O)OCC(=O)c1ccccc1	none
O=C(CN1CCC(NC(=O)c2ccccc2F)CC1)Nc1ccc2c(c1)OCCO2	CHT inh -5.02 | CHT block conf inactive | HEK293 CHT ctr inactive
O=C(CN1CCN(C(=O)C2CCCO2)CC1)Nc1ccc(Cl)cc1 (stereo not given)	none
c1ccc(Sc2ncnc3ccccc23)cc1	CHT inh -4.96 | CHT block conf inactive | HEK293 CHT ctr inactive
Cc1ccc(NC(=O)COC(=O)C2CSC3(C)CCC(=O)N23)cc1S(=O)(=O)N1CCOCC1 (stereo not given)	CHT inh -7.31 | CHT block conf inactive | HEK293 CHT ctr inactive
COc1ccccc1C(CC(=O)Nc1ccc(Cl)cc1)c1ccc(OC(C)C)cc1 (stereo not given)	none
Cn1c2c(c(=O)c3ccccc31)CCCC2	CHT inh -8.96 | CHT block conf 3.9% | HEK293 CHT ctr inactive
CC1CC(C)(C)N(C(=O)CN2C(=O)c3ccccc3C2=O)c2ccccc21 (stereo not given)	ANO1 activ -6.2, CHT inh -16 | CHT block conf 62% | HEK293 CHT ctr inactive
CC1CCCCN1CCCNC(=O)c1nn(C)c2c1CSc1ccccc1-2 (stereo not given)	CHT inh -7.6 | CHT block conf 8.6% | HEK293 CHT ctr inactive
CCC(C(=O)NCc1ccccc1OC)c1ccccc1 (stereo not given)	none | CHT block conf inactive | HEK293 CHT ctr inactive
O=S(=O)(Nc1cccc(S(=O)(=O)N2CCCCCC2)c1)c1ccc(F)cc1F	none (no result: GPR7 antag, TMEM16A inh, CHT PAM, Kir21 block, CHT inh)
C=C1CCC[C@]2(C)C[C@H]3OC(=O)C(CNCCN(CC)CC)[C@H]3CC12 (stereo not given in full)	none
Cc1nn(C(C)C(=O)NC(C)CCc2ccccc2)c(=O)c2cc3occc3n12 (stereo not given)	CHT inh -6.9 | CHT block conf 55% | HEK293 CHT ctr inactive
O=[N+]([O-])c1cccc(N=Nc2ccc(O)cc2O)c1	none (no result: GPR7 antag, TMEM16A inh, CHT PAM, Kir21 block, CHT inh)
O=C(NC(=S)Nc1cccc(C(F)(F)F)c1)c1csnn1	none
Cc1ccc(C(=O)NCCCN2CCOCC2)c(C)c1	none
Nc1cc(=O)[nH]c(SCC(=O)Nc2cccc(Cl)c2Cl)n1	none
c1ccc(C[C@H]2CN=C(Nc3ccccc3)N2CCC2CCCC2)cc1	CHT inh -6.76 (no result: GPR7 antag, Kir21 block) | CHT block conf 56.1% | HEK293 CHT ctr inactive
COC(=O)Cn1c(CN2CCN(c3ccc(F)cc3)CC2)nc2c1c(=O)n(C)c(=O)n2C	CHT inh -11 (no result: GPR7 antag) | CHT block conf -12% | HEK293 CHT ctr inactive
CCOc1ccc(CCNC(=O)CCC(=O)c2cccs2)cc1OCC	none (no result: GPR7 antag, TMEM16A inh, CHT PAM, Kir21 block, CHT inh)
COc1ccc(CC(=O)NCCC2=CCCCC2)cc1	none
CC(=O)N1N=C(c2cccc([N+](=O)[O-])c2)OC1(C)CC(=O)Nc1ccccc1 (stereo not given)	none
Cc1cc(N2CCCCC2C)nc(-c2ccccc2O)n1 (stereo not given)	none
CCc1ccc2oc(C(=O)NCC(c3ccc(OC)cc3)N3CCCCC3)c(C)c2c1 (stereo not given)	CHT inh -6.04 | CHT block conf 61.2% | HEK293 CHT ctr inactive
CCN(CC)S(=O)(=O)c1ccc(C(=O)N(c2ccc(C)cc2)C2C=CS(=O)(=O)C2)cc1 (stereo not given)	none
CCC(C)(C)NC(=O)C(c1ccccn1)N(C(=O)c1csnn1)c1ccc(C)cc1 (stereo not given)	CHT inh -5.2 | CHT block conf inactive | HEK293 CHT ctr inactive
O=C(Nc1ccc(S(=O)(=O)Nc2nccs2)cc1)c1c(F)c(F)c(F)c(F)c1F	CHT inh -5 | CHT block conf 35% | HEK293 CHT ctr inactive
CC(C)(C)OC(=O)NCCCCCc1nnc(SCC(N)=O)o1	CHT inh -6.3 | CHT block conf inactive | HEK293 CHT ctr inactive
Cc1cccc(Cn2c(N3CCN(C)CC3)nc3c2c(=O)[nH]c(=O)n3C)c1	none
CCN(CC)C(=O)N1CCN(S(=O)(=O)c2ccc(C)c(C)c2)CC1	CHT inh -7.4 | CHT block conf 37% | HEK293 CHT ctr inactive
COc1ccc(C(=O)N2CCCC(O)C2)cc1OC1CCN(C(C)C)CC1 (stereo not given)	CHT inh -7.1 | CHT block conf 62% | HEK293 CHT ctr inactive
